Reference: PubChem BioAssay (NCATS)
Inconclusive results are not listed. A call without a number means that no potency is given here. A number with no mark means an inactive call. Activity calls are given as the source filed them. The call rests on the fitted dose curve; in most records, active means well fitted curve in the direction sought with a large enough effect; inconclusive means small, poorly fitted or top-dose-only effect, or another doubt; inactive means no such curve, though single readings can be large; an effect the other way counts as inactive or inconclusive.

How the values were obtained:
[1] = qHTS for Inhibitors of Plasmodium falciparum (GB4) proliferation (AID 504315); further: nearly all actives have a fitted effect of over 50% in size
Summary of the method: (§1)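 Parasite growth measured as SYBR Green DNA fluorescence (ex 485, em 535 nm) after overnight lysis following 72 h culture at 37 °C, 0.3% parasitemia, 2.5% hematocrit. Values normalized against DMSO and 0.29 uM artemisinin controls, with plate-stack correction.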

[2] = qHTS for Inhibitors of Plasmodium falciparum (7G8) proliferation (AID 504316); further: series mostly up to about 6.7 µM; nearly all actives have a fitted effect of over 65% in size
Summary of the method: as §1

[3] = qHTS for Inhibitors of Plasmodium falciparum (CP250) proliferation (AID 504320)
Summary of the method: as §1

[4] = qHTS for Inhibitors of Plasmodium falciparum (HB3) proliferation (AID 504318); further: nearly all actives have a fitted effect of over 60% in size; further: potency means the concentration at half of the fitted maximal effect
Summary of the method: as §1

Structure (SMILES)	Potency [1]	Potency [2]	Potency [3]	Potency [4]
COC(=O)C1=C(C)N(CCc2cc(OC)c(OC)c(OC)c2)C(=O)N[C@H]1c1ccccc1	inactive	inactive	inactive	
C[C@H]1Cc2c(COc3ccccc3)nc3c(c2CO1)CN(S(=O)(=O)c1ccc(Cl)c2nonc12)CC3				inactive
CC(C)Nc1oc(-c2ccccc2)nc1C=Cc1ccccc1			inactive	1.9 µM (active)
